Rows were chosen to be rich in hits. Some 1.3% of all compounds tested hit in one or more screens of this group.
HTT-AS promoter: Primary qHTS for Identification of Small Molecule Activators of Huntingtin-Antisense Promoter Activity. HEK293 HTT-AS promoter firefly luciferase reporter, 24 h; response scale: percent change from vehicle, -100% = no light. Potency, µM (top dose mostly 57.5 µM), without a hit: at the top dose activity change, positive = activation, most hits filed as activators. 48,000 compounds, 0.24% hits. AID 1508624, 2021; note: nearly all actives have a fitted effect of over 55% in size
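Luminescence was read after Dual-Glo reagent and a 10 min room-temperature incubation. Values were normalized to vehicle (0% activity) and zero RLU (-100% activity). Reporter HEK293 cells had been exposed to compounds (up to 57.5 uM final) for 24 h.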
PTAP-TSG101 blk: qHTS Validation Assay for Inhibitors of HIV-1 Budding by Blocking the Interaction of PTAP/TSG101: Sytravon Library Screen | AID 1347069, 2019 | Potency, µM (highest dose often 115 µM), most hits filed as inhibitors | Tumor susceptibility gene 101 protein (Homo sapiens), Q99816 | 44,000 tested, under 10 active | Fluorescence polarization, FITC-PTAP peptide/Tsg101, 20 min; note: 0% is about no effect
Target sequence (Q99816 whole entry, looked up): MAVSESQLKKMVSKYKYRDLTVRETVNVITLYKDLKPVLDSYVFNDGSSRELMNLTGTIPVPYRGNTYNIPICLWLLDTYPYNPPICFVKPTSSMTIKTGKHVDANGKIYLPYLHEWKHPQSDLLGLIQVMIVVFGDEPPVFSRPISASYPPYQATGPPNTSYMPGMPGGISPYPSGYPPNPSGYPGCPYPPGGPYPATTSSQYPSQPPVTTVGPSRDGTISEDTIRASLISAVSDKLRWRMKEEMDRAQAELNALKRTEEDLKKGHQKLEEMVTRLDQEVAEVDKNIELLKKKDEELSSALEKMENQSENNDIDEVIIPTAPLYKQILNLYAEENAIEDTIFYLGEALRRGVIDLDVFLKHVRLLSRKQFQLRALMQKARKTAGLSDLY
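Compounds pinned into 10 uM Tsg101 binding domain, then 50 nM FITC-PTAP peptide added in pH 7.5 HEPES buffer; FP read after 20 min, room temperature. Total S+P intensity flags fluorescent compounds; active cut-off <25 µM, efficacy <60%.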
FH mod: Identification of activators of human fumarate hydratase by quantitative high-throughput screening. Potency, µM (doses to about 79.9 µM), for inactives: top-dose activity change, negative = inhibition, actives largely listed as inhibitors. 54,000 compounds, 0.22% hits. FH coupled MDH/diaphorase resazurin fluorescence, 15 min. Fumarate hydratase, mitochondrial (Homo sapiens), P07954. AID 1347055, 2019; note: % is set by controls: 0 for no effect and ±100 for the full control effect; the screen sought activators but most active calls are inhibition curves; nearly all actives have a fitted effect of over 45% in size
HTT prom inh: Primary qHTS for Identification of Small Molecule Inhibitors of Huntingtin Promoter Activity | HEK293 HTT promoter firefly luciferase reporter, 24 h | Potency, µM (titrated, usually from 57.5 µM), without a hit: top-dose activity change, negative = inhibition, most hits filed as inhibitors | 48,000 compounds, 0.93% hits | AID 1508623, 2021; note: nearly all actives have a fitted effect of over 50% in size
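HEK293 Fluc reporter, 2,500 cells/well, 24 h pre-culture; cpds up to 57.5 uM final, 24 h 37 degrees C; Dual-Glo, 10 min RT; normalized vehicle = 0%, zero RLU = -100%.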
Starred values were filed as active, the others as inactive; i = inactive; ? = inconclusive; · = no result shown; ! = repeats disagree; [ ] = dose if it differs, or a comment. Calls come from the whole dose curve; as a rule, active = well fitted curve in the direction sought with a large enough effect; inconclusive = small, poorly fitted or top-dose-only effect, or another doubt; inactive = no such curve, though single readings can be large; an effect the other way counts as inactive or inconclusive. Potency is the fitted concentration of half-maximal effect.

SMILES | HTT-AS promoter | PTAP-TSG101 blk | FH mod | HTT prom inh
COc1cc(/C=C(\C#N)C(=O)c2ccc(O)c(O)c2)cc(I)c1O | · | · | 7.9µM* | ·
Nc1nc(N)c2nc(-c3cccc(O)c3)cnc2n1 | · | · | -4% | ·
CCOC(=O)CC(NC(=O)CCc1c(C)nc2c(-c3ccccc3)c(C)nn2c1C)c1ccc(C)cc1 (stereo unspecified) | -45% | i | -29% | ?
N[C@@H](CCC(=O)N[C@H](CSN=O)C(=O)NCC(=O)O)C(=O)O | · | · | -1%[53.3 µM] | ·
Cc1ccc(CCNc2ncnc3onc(C)c23)cc1 | -36% | i | -11% | ?
COc1cc(OC)cc(-c2cc3nc(C)c(CCC(=O)Nc4ccccc4OC)c(C)n3n2)c1 | -83% | i | -25% | ?
CCCn1cnc2c(NCc3ccc(C)s3)nc(N[C@H](CC)CO)nc21 | · | · | 1% | ·
Cc1ccccc1Cn1c(SCc2ccc(C(=O)N3CCCCC3)cc2)nc2ccncc21 | -13% | i | -15% | ?
COc1ccccc1CNC(=O)CCc1c(C)nc2cc(-c3ccc(Cl)cc3)nn2c1C | -69% | i | -10% | 4µM*
Cc1nc2cc(-c3ccc(Cl)cc3)nn2c(C)c1CCC(=O)N1CCN(c2ccccc2)CC1 | -75% | i | -13% | 1µM*
COc1ccc(CNC(=O)C(=O)NCC(c2cccnc2)N2CCN(c3ccccc3F)CC2)cc1 (stereo unspecified) | -48% | i | -26% | 13µM*
COc1ccccc1C(=O)OCc1cc(=O)n2c(C)csc2n1 | 11µM* | i | 14% | 59%
CC(C)(C)c1cc(C(C)(C)C)c2oc(=O)c(-c3nc4ccc(C(=O)O)cc4[nH]3)cc2c1 | -24% | i | 28µM* | ?
C/C=C(\C)C(=O)OC1C[C@@]2(COC(C)=O)O[C@H]2/C=C\[C@@]2(C)O[C@@H]2[C@H]2OC(=O)C(COC(C)=O)=C12 (stereo partly specified) | · | · | -10%[53.3 µM] | ·
NC(=O)C1=CC2C3C=CC2C(OC3=O)O1 (stereo unspecified) | · | · | 3% | ·
COc1cccc2sc(N3CCN(C(=O)CCS(=O)(=O)c4ccc(F)cc4)CC3)nc12 | -38% | i | 2% | 22µM*
CC(C)(C)c1ccc(S(=O)(=O)N2CCC(c3ccncc3)CC2)cc1 | -88% | i | -7% | 16µM*
COc1cccc2sc(NC(=O)c3ccc(S(=O)(=O)N4CCC(C)CC4)cc3)nc12 | -45% | i | -9% | 28µM*
Cc1ccc(NCc2cccn2-c2nnc(N3CCC(C(=O)NCCc4ccc(Cl)cc4)CC3)s2)cc1 | -32% | i | -13% | ?
CCc1ccc(C2=C(C)C(N3CCC(C(=O)Nc4cccc(OC)c4)CC3)=NS2(=O)=O)cc1 | -23% | i | 2% | -32%
COc1ccc(-c2cc(=O)c3c(O)cc(O)cc3o2)cc1O | 15% | · | 24µM* | 2%
N#C/C(=C\c1ccc(O)c(O)c1)C(=O)Nc1ccccc1 | · | · | 14µM* | ·
CCOC(=O)c1ccc(N2C(=O)c3n[nH]c(-c4cccs4)c3C2c2ccc(C(C)C)cc2)cc1 (stereo unspecified) | -51% | i | -32% | 25µM*
COC(=O)c1ccnc(-c2cc(C(=O)NCCc3ccccc3)ccn2)c1 | · | · | 16% | ·
CCN1CCc2c(sc(NC(=O)CSc3ccccc3)c2-c2nc3ccccc3s2)C1 | -24% | 40µM* | 10% | -28%
SMILES | HTT-AS promoter | PTAP-TSG101 blk | FH mod | HTT prom inh
NNc1nncc2ccccc12 | 7.7µM* | · | 0%[53.3 µM] | 20%
Cc1ccc(CNC(=O)c2ccc3nc(SCc4ccc(F)cc4)[nH]c3c2)cc1 | -87% | i | ? | 22µM*
CC(C)c1onc(-c2c(Cl)cccc2Cl)c1COc1ccc(C=Cc2cccc(C(=O)O)c2)c(Cl)c1 | ? | · | ? | 23%
N#C/C(=C\c1ccc(-c2ccc(C(=O)O)cc2)o1)c1nc2ccccc2[nH]1 | ? | i | 28µM* | 38%
C=CC(=O)Nc1cc(Nc2ncc(Cl)c(-c3c[nH]c4ccccc34)n2)c(OC)cc1N(C)CCN(C)C | · | · | -7% | ·
Cc1nn(C)c2c1C(c1ccc(C(F)(F)F)cc1)C(C#N)=C(N)O2 (stereo unspecified) | · | · | 6% | ·
COc1cc(N2CCC(N(C)C)CC2)ccc1Nc1ncc(Cl)c(Nc2ccccc2P(C)(C)=O)n1 | · | · | -1% | ·
COc1ccc(CNS(=O)(=O)c2cc3c(cc2Cl)N(C(C)=O)CCO3)cc1 | -6% | 35µM* | 0% | -18%
Oc1ccc2ccccc2c1SSc1c(O)ccc2ccccc12 | -22% | · | 35µM*! | ?
CCNC1(C(N)=O)CCN(c2ncnc3c2nc(-c2ccccc2Cl)n3-c2ccc(Cl)cc2)CC1 | · | · | -6% | ·
COc1ccc(C(=O)NC(c2ccc(Cl)cc2)c2cc(Cl)c3cccnc3c2O)cc1 (stereo unspecified) | -59% | i | -1% | 18µM*
Cc1ccc(Cn2c(SCc3ccc(C(=O)N4CCCCCC4)cc3)nc3ccncc32)cc1 | -46% | i | -4% | 32µM*
O=S(=O)(Nc1ccc(OC(F)(F)F)cc1)c1ccc(N2CCCCS2(=O)=O)cc1 | -19% | i | -8% | ?
CCCC1=CC2=C(CO1)C(=O)C(C)(OC(=O)c1c(C)cc(OC)cc1O)C(O)C2 (stereo unspecified) | · | · | 3%[53.3 µM] | ·
C/C(=N\N=C(N)N)c1ccc(NC(=O)Nc2ccc(/C(C)=N/N=C(N)N)cc2)cc1 | · | · | 20% | ·
Cc1ccccc1-n1c([C@H](C)Nc2nc(N)nc3nc[nH]c23)nc2cccc(C)c2c1=O | · | · | 8% | ·
Cc1ccc(Cl)cc1-n1ncc2c(N3CCN(Cc4ccccc4)CC3)ncnc21 | -95% | i | ? | 13µM*
Cc1cncc2cccc(S(=O)(=O)N3CCCNC[C@@H]3C)c12 | · | · | 0% | ·
COc1ccc(NS(=O)(=O)c2ccc(-n3cccn3)cc2)cc1OC | -90% | i | -1% | 7.9µM*
COc1cccc(CNS(=O)(=O)c2ccc(N3CCCCS3(=O)=O)cc2)c1 | -18% | i | -1% | 16µM*
O=S(=O)(N=Cc1c(O)ccc2ccccc12)c1cccs1 | 29% | · | -12%[53.3 µM] | 13%
Cc1noc2ncnc(NCCc3ccccc3)c12 | -61% | i | 4% | 14µM*
CCOC(=O)c1ccc(N2C(=O)c3n[nH]c(-c4cccs4)c3C2c2ccc(OCC)cc2)cc1 (stereo unspecified) | -42% | i | ? | ?
COc1cc(OC)cc(-c2cc3nc(C)c(CCC(=O)NCCc4cccc(C)c4)c(C)n3n2)c1 | -71% | i | -25% | ?
CCOc1ccc(NCc2cccn2-c2nnc(N3CCC(C(=O)NCc4cccc(OC)c4)CC3)s2)cc1 | -46% | i | -18% | ?
COc1cc2nc(C3CC3)nc(N3CCN(c4ccccc4OC)CC3)c2cc1OC | · | · | -7% | ·
